Our source for the inhibition values is ChEMBL document CHEMBL3433997, “St. Jude Leishmania screening dataset” (2016).

Several values for one entry are separate records, joined by “and”; a condition that tells them apart may be missing. Equal values may be shown once.

Common to all, as to format: functional
The target of assay [1] is Solute carrier family 2, facilitated glucose transporter member 1 (Homo sapiens) (UniProt P11166). Briefly: ST_JUDE_LEISH: Cytotoxicity at 2uM final concentration against transgenic Leishmania Mexicana promastigotes LmGLUT1 that are glucose transport deficient and complemented with the human glucose transporter GLUT1. Activity is measured by DNA content using SYBR green in vitro.

Assay [2] addresses Hexose transporter 1 (Plasmodium falciparum) (UniProt O97467). As to the kind of experiment: ST_JUDE_LEISH: Cytotoxicity at 2uM final concentration against transgenic Leishmania Mexicana promastigotes LmPfHT that are glucose transport deficient and complemented with the Plasmodium falciparum hexose transporter. Activity is measured by DNA content using SYBR green in vitro.
Assay [3] has as its target Glucose transporter (Leishmania mexicana) (UniProt O61059). As to the kind of experiment: ST_JUDE_LEISH: Cytotoxicity at 2uM final concentration against transgenic Leishmania Mexicana promastigotes LmGT2 that are glucose transport deficient and complemented with the L. Mexicana glucose transporter 2. Activity is measured by DNA content using SYBR green in vitro.

Chain of Solute carrier family 2, facilitated glucose transporter member 1 (Homo sapiens) (P11166 whole entry): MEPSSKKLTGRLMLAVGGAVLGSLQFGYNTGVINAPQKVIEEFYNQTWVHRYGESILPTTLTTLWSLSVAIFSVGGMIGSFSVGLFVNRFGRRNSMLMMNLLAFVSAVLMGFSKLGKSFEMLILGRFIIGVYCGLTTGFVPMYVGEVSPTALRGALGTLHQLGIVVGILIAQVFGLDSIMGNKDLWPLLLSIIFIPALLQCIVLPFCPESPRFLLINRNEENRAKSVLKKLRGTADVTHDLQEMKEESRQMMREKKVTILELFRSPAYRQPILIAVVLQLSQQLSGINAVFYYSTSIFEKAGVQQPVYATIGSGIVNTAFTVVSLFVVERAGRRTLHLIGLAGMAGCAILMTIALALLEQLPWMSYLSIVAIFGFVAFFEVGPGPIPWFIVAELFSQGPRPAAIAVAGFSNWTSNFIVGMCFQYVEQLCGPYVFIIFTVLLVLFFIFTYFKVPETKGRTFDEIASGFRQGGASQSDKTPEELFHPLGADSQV

Regarding `CCOC(=O)c1c(CN2CCN(C)CC2)n(Cc2ccccc2)c2cc(Br)c(O)cc12`, the results for the inhibition in assay [1], in assay [2] and in assay [3] were 17.4%, 16.7% and 12.7%, respectively.

For `Cc1cc(N)nc2ccc(CNCCc3ccccc3Br)cc12`, the inhibition in assay [1] is 1.91%; in assay [2], 1.25%; in assay [3], 1.79%.

For the molecule `CCCCCCCc1cc(O)c2c3c(c(=O)oc2c1)CN(C)CC3`, the inhibition in assay [1] is 10.7%; in assay [2] it was 11.3%; in assay [3], 10.7%.

For `CC[C@H]1CN2CC[C@@H]1C[C@H]2[C@H](O)c1cc(N2CCC(C)CC2)nc2ccc(OC)cc12`, the inhibition in assay [1] was found to be 7.8%; in assay [2], 9.59%; in assay [3], 5.06%.

On to `NC1=NC2(CCCC2)N(c2ccc(Cl)cc2)C(N)=N1`, for which the figures for the inhibition in assay [1], in assay [2] and in assay [3] were 3.05%, 4.23% and 3.83%, respectively.

For the molecule `O=C(/C=C/c1cccc(F)c1)NC1CCC(CN2CCC(c3c[nH]c4ccccc34)CC2)CC1` (stereo not given), the inhibition in assay [1] is 2.52% and 1.33%; in assay [2] it was -0.05% and 2.1%; in assay [3], -1.71% and 2.77%.

With `CCc1ccc(CC(C)NCC(O)c2ccccc2)cc1` (stereo not given), the inhibition was 1.06% in assay [1], 1.04% in assay [2] and 1.94% in assay [3].

Take `CC(=O)C1(c2ccccc2)CCN(CCC2(c3ccc(Cl)c(Cl)c3)CN(C(=O)CC(C)C)CCO2)CC1` (stereo not given): the figures for the inhibition in assay [1], in assay [2] and in assay [3] were -0.51%, 0.43% and -2.67%, respectively.

With `O=C(/C=C/c1ccc(Cl)c(Cl)c1)NCCCCCN1C2CCC1CC(c1c[nH]c3ccccc13)C2` (stereo not given), the values for the inhibition in assay [1], in assay [2] and in assay [3] were 0.42%, 1.9% and 2.33%, respectively.

On to `Cc1[nH]c2cc(F)ccc2c1C1=CCN(CCCCC2(C)C(=O)Nc3ccccc32)CC1` (stereo not given), for which the inhibition in assay [1] stood at 2.11%; in assay [2] it was 1.23%; in assay [3], 0.15%.

Turning to `CNC(=O)c1ccc2[nH]cc(C3CCN(CC4CCN(C(=O)/C=C/c5ccc(Cl)c(Cl)c5)CC4)CC3)c2c1`, the inhibition is 1.1% in assay [1], -0.15% in assay [2] and 0.08% in assay [3].

Consider `COC(=O)c1ccc(CC(C)NCC(O)c2cccc(Cl)c2Cl)cc1` (stereo not given), for which the inhibition was 3.29% in assay [1], 2.6% in assay [2] and 3.04% in assay [3].

Consider `CC[C@H]1CN2CC[C@H]1C[C@H]2[C@H](O)c1cc(-c2ccccc2C(F)(F)F)nc2ccc(OC)cc12`, for which the results for the inhibition in assay [1], in assay [2] and in assay [3] were 0.61%, 1.6% and -1.22%, respectively.

Turning to `CC(Cc1ccc(SCCSc2ccccc2)cc1)NCC(O)c1cccc(Cl)c1` (stereo not given), the results for the inhibition in assay [1], in assay [2] and in assay [3] were 0.69%, -0.5% and 1.16%, respectively.

Turning to `C[C@@H](CC1CCCCC1)NCc1ccccc1O`, the inhibition in assay [1] stood at 4.7%; in assay [2], 11.1%; in assay [3] it was 3.31%.

`CC(=O)N(Cc1ccccc1-c1cccc(CNCc2ccc3c(c2)OCO3)c1)C1CCN(Cc2ccccc2)CC1`: the inhibition stood at 3.8% in assay [1], 5.58% in assay [2] and 3.79% in assay [3].

`COc1ccc(CC(C)NCC(O)c2cccc(Cl)c2)cc1C` (stereo not given): the inhibition in assay [1] was 7.48%; in assay [2], 5.85%; in assay [3], 7.3%.

Consider `Cc1ccc(C)c(C=CC(=O)NC2CCC(CN3CCC(c4c[nH]c5ccccc45)CC3)CC2)c1` (stereo not given), for which the inhibition in assay [1] was 1.09% and 15%; in assay [2], 1.99% and 11.5%; in assay [3], 1.04% and 10.2%.

On to `Cc1ccccc1C1=CCN(CCCN2c3ccccc3Sc3ccc(Cl)cc32)CC1`, for which the inhibition worked out at 6.62% in assay [1], 5.58% in assay [2] and 1.49% in assay [3].

For `CCCCCC(C)C(C)c1cc(O)c2c3c(c(=O)oc2c1)CN(Cc1ccccc1)CC3` (stereo not given), the inhibition in assay [1] is 2.03%; in assay [2], 0.04%; in assay [3], -0.43%.

For the molecule `Cc1ccc(CC(C)NCC(O)c2cccc([N+](=O)[O-])c2)cc1` (stereo not given), the inhibition in assay [1] was 0.3%; in assay [2], -0.33%; in assay [3], 1.06%.

On to `COCCNCc1cccc(-c2ccc(CN(C(=O)NC3CCCCC3)C3CCN(Cc4ccccc4)CC3)cc2)c1`, for which the inhibition in assay [1] amounted to 7.28%; in assay [2], 3.57%; in assay [3] it was 2.09%.

As for `CC(C)CNCc1cccc(-c2ccc(CN(C(=O)c3cccs3)C3CCN(Cc4ccccc4)CC3)cc2)c1`, the inhibition in assay [1] was 2.62%; in assay [2], 4.53%; in assay [3], 6.86%.

`COC(=O)c1ccc(C[C@@H](C)NC[C@H](O)c2cccc(C(F)(F)F)c2)cc1`: the inhibition in assay [1] is 3.2%; in assay [2] it was 4.43%; in assay [3], 0.45%.

Turning to `CC(C)/C(=C(/F)CN1C(=O)C(NC(=O)c2cc3ccccc3[nH]2)C(=O)N(c2ccccc2)c2ccccc21)c1ccccc1` (stereo not given), the inhibition is -0.35% in assay [1], -0.22% in assay [2] and -1.01% in assay [3].

For the molecule `Cc1[nH]c2cc(Cl)ccc2c1C1=CCN(CCCCC2(C)C(=O)Nc3ccccc32)CC1` (stereo not given), the inhibition was determined as 2.01% in assay [1], 0.91% in assay [2] and 1.15% in assay [3].

Turning to `CC(C)N(C)C(=O)n1cnc(S(=O)(=O)C2CC3CCC2C3)n1` (stereo not given), the inhibition in assay [1] is 2.26%; in assay [2], 1.45%; in assay [3], -0.84%.

For the molecule `O=C(NC1CCC(CN2CCC(c3c[nH]c4ccccc34)CC2)CC1)c1cc2cccc([N+](=O)[O-])c2[nH]1` (stereo not given), the results for the inhibition in assay [1], in assay [2] and in assay [3] were -2.16%, 2.66% and -0.94%, respectively.

For `Cc1c(C(=O)N[C@@H](C)c2ccccc2)c2cc(O)c(Br)cc2n1C1CCCCC1`, the inhibition is 2.84% in assay [1], 2.43% in assay [2] and 3.33% in assay [3].

Turning to `Cc1[nH]c2ccccc2c1C1=CCN(CCN2CCOc3c(Br)cccc3C2=O)CC1`, the inhibition was 1.66% in assay [1], 1.57% in assay [2] and 1.55% in assay [3].

Consider `Cc1cccc(C(=O)Nc2ccnc(N(C)C3CCN(CC(C)C)CC3)c2)c1`, for which the inhibition was -0.27% in assay [1], 0.85% in assay [2] and 0% in assay [3].

As for `S=C(NCCc1ccc(Cl)cc1)N1CCC(CN2CCC(c3c[nH]c4ccccc34)CC2)CC1`, the inhibition was 3.04% in assay [1], 1.73% in assay [2] and 1.67% in assay [3].

As for `COC(=O)/C=C/C(=O)N[C@@H]1CC[C@@]2(O)[C@H]3Cc4ccc(O)c5c4[C@@]2(CCN3CC2CC2)[C@H]1O5`, the inhibition worked out at 4.79% in assay [1], 5.03% in assay [2] and 6.57% in assay [3].

For the molecule `O=C(/C=C/c1ccsc1)NC1CCC(CN2CCC(c3c[nH]c4ccccc34)CC2)CC1` (stereo not given), the results for the inhibition in assay [1], in assay [2] and in assay [3] were 1.44%, -2.35% and -0.88%, respectively.

Take `CN(c1cc(NC(=O)c2ccccc2)ccn1)C1CCN(Cc2cccc(F)c2)CC1`: the inhibition in assay [1] was determined as 1.23%; in assay [2] it was 4.2%; in assay [3], 2.33%.

The term inhibition denotes the relative decrease from the control value, in per cent.
